Most compounds without a hit are left out; they make up all but 6% or so of the library.
Tau fibril ThT: inhibitors of human tau fibril formation, thioflavin T binding. P10636. recombinant tau K18 P301L, heparin-induced fibrillization, ThT fluorescence. Potency, µM (series often up to 57.4 µM), without a hit: top-dose activity, negative = inhibition, hits mostly inhibitors. 2.1% of 270,000 active; also: nearly all actives have a fitted effect of over 55% in size
Target sequence (P10636 561-689 P618L limits assumed): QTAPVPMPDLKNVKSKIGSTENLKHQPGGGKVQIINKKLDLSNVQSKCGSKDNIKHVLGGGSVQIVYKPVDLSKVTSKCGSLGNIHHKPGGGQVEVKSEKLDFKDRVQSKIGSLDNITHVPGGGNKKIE
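Heparin-induced (20 uM) aggregation of recombinant human K18 P301L tau, 15 uM unlabeled with 0.24 uM labeled, pH 7 acetate buffer, 6 hr at 37 C with compound. Fibrils quantified by 30 uM ThT fluorescence after 1 hr ambient incubation.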
Tau fluor cs: counter-screen for tau fibril formation inhibitors; tau K18 P301L Alexa594 fluorescence, heparin fibrillization; Potency, µM (highest dose often 57.7 µM), for the others: top-dose activity change, negative = decrease; 0.93% of 280,000 active; AID 1463; also: nearly all actives have a fitted effect of over 55% in size
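Human tau K18 P301L (15 uM unlabeled, 0.24 uM Alexa 594-labeled) in 100 mM sodium acetate pH 7 with 20 uM heparin, 6 hr at 37 C. ThT 30 uM added, 1 hr ambient; Alexa 594 FP and total fluorescence read at 555/632 nm.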
Sfp PPTase inh: blocks B. subtilis Sfp PPTase activity; Q9F4F7; Biochemical Sfp PPTase activity, qHTS; Potency, µM, for the others: largest response in the series, negative = inhibition, hits mostly inhibitors; 3.5% of 310,000 active; AID 1490;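 also: the enzyme is Sfp with the accession as filed and its product quenches rhodamine fluorescence; 0% = enzyme reaction without inhibitor and -100% = no enzyme wells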
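Fluorescence-quenching assay: 15 nM Sfp-PPTase preincubated 15 min at room temperature with compound, then 5 uM rhodamine-CoA and 12.5 uM BHQ-2-labelled YbbR peptide added. Fluorescence (ex 525/em 598 nm) read at start and after 30 min; difference gives rate.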
Tau fibril FP: inhibitors of human tau fibril formation. P10636. K18 P301L tau heparin fibrillization, Alexa594 FP, 6 h. Potency, µM (titrated, usually from 57.7 µM), without a hit: at the top dose activity, negative = inhibition, actives largely listed as inhibitors. 0.39% of 280,000 active; also: nearly all actives have a fitted effect of over 55% in size
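Human tau K18 […] P301L fragment, 15 uM unlabeled plus 0.24 uM Alexa 594-labeled tau (final), with compound and 20 uM heparin in 100 mM sodium acetate pH 7; 6 hr at 37 C, then Alexa 594 FP read.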
PLK1 PBD block: blocks phosphopeptide binding to human PLK1 polo-box domain | AID 720504 | Plk1 PBD binding of FITC phosphopeptide, fluorescence polarization | Potency, µM, for inactives: max response, negative = inhibition, hits mostly inhibitors | 2.8% of 360,000 active | P53350; also: series mostly up to about 57 µM; nearly all actives have a fitted effect of over 65% in size
VDR inhibitor: vitamin D3 receptor (human) inhibition | P11473 | Potency, µM, inactives show max response, negative = inhibition, most hits filed as inhibitors | AID 504847 | VDR-SRC2-3 peptide fluorescence polarization, 2 h | 0.93% of 400,000 active
Target sequence (P11473 whole entry, looked up): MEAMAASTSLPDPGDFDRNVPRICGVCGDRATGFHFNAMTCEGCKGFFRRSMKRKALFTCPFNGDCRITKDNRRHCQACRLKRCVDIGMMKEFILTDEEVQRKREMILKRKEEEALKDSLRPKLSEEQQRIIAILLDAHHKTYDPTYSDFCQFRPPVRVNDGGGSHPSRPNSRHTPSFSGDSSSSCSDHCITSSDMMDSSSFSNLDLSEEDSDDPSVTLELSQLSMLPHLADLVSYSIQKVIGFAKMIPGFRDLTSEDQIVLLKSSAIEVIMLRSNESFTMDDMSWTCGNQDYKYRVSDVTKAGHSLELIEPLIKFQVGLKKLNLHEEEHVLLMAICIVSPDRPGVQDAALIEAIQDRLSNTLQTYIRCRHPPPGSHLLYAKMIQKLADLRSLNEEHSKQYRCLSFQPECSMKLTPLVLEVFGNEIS
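Reagent solutions, kept cold and dark, are dispensed first; compounds are then pinned in at 23 nl, plates briefly spun, and incubated 2 h at ambient temperature. Inhibition of VDR–SRC2-3 peptide binding is read by fluorescence polarization.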
* marks the source's active call; other numbers are inactive results; ? = inconclusive; · = no result given; [ ] = another dose, or the depositor's remark. Calls follow the shape of the dose curve; as a rule, active = well fitted curve in the direction sought with a large enough effect; inconclusive = small, poorly fitted or top-dose-only effect, or another doubt; inactive = no such curve, though single readings can be large; an effect the other way counts as inactive or inconclusive. Unless noted, % is scaled to controls: 0 for no effect and ±100 for the full control effect; potency is read from the fitted curve at half-maximal effect.

SMILES	Tau fibril ThT	Tau fluor cs	Sfp PPTase inh	Tau fibril FP	PLK1 PBD block	VDR inhibitor
CCC(=O)N[C@@H]1CC(C(C)(C)NC(=O)CC)CC=C1C (stereo partly drawn)	-6.0%	-6.6%	18.1%	-3.1%	29.9µM*	?
COC(=O)[C@]1(C)N[C@H](CN(C)C(=O)Nc2ccc(C)cc2)[C@@H]2C(=O)N(C)C(=O)[C@@H]21	·	·	·	·	-15.5%	-3.9%
CCC(=O)Nc1ccc(-c2cc(-c3ccccc3)nc(-c3ccc(NC(=O)CC)cc3)n2)cc1	-7.5%	?	13.7%	11.2µM*	-12.8%	11.6%
COc1ccc(CNC(=O)CN(C)S(=O)(=O)c2ccc3[nH]c4c(c3c2)CCCC4)cc1	-7.7%	?	·	?	·	6.5%
COCCN(Cc1ccccc1)C(=O)C1CCN(C(=O)Nc2ccccc2)CC1	·	·	·	·	5.0%	0.9%
CCN1CCN(c2ncnc3c2c(-c2ccccc2)cn3-c2ccc(F)cc2)CC1	-5.3%	-5.2%	39.8µM*	2.1%	-4.5%	13.5%
CC(/C=N/N1CCN(c2ccccc2)CC1)=C\c1ccco1	?	-23.6%	11.3%	1.9%	-1.7%	7.0%
CCCNC(=O)COCc1cc(-c2ccc(F)cc2)on1	-5.5%	0.8%	·	-4.5%	·	10.8%
COc1cc(/C=N/NC(=O)c2cccc3ccccc23)cc(OC)c1OC	·	·	-8.6%	·	29.9µM*	-15.2%
COc1ccc(Nc2ncnc3sc(-c4ccccc4)cc23)cc1OC	?	14.1µM*[quencher]	13.3%	?	8.7%	-7.4%
COc1ccc2[nH]cc(CCN=C(NC(=O)c3ccccc3F)Nc3nc(C)cc(C)n3)c2c1	-15.3%	?	·	6.8%	·	0.2%
Cc1ccc(CNc2oc(C)nc2C#N)cc1	?	11.2µM*[quencher]	10.5%	?	-3.4%	-4.9%
Cc1ccccc1NC(=S)Nc1cccc2cnccc12	?	-13.6%	3.16µM*	-15.8%	?	-2.2%
C[C@H]1CN([C@@H](C)CO)C(=O)c2cc(C3=CCCC3)cnc2O[C@@H]1CN(C)C(=O)c1ccncc1	·	·	·	·	-8.0%	·
Cc1cccc(-c2cc(C(=O)NCc3ccccn3)c3ccccc3n2)c1	-15.6%	-18.9%	-7.8%	-0.9%	0.3%	10.3%
OC[C@@H]1[C@@H](c2ccc(F)cc2)C(c2cccc(Cl)c2)=NN1c1ccccc1	?	39.8µM*[quencher]	41.5%	4.0%[81.3 µM]	-19.9%	-18.3%
CC1=C(C(=O)Nc2ccc(C)cc2C)C(c2cc(Br)ccc2F)n2ncc(C(=O)Nc3ccc(C)cc3)c2N1 (stereo not drawn)	0.1%	-0.5%	·	-14.4%	·	17.1%
O=C(Nc1nnc(SCc2ccc(Cl)cc2)s1)c1ccco1	-21.3%	-22.7%	6.1%	-12.2%	2.99µM*	?
O=C(C=Cc1ccco1)c1cc(Cl)ccc1O	·	·	·	·	-13.8%	?
CCOC(=O)c1cccc(NC(=O)CCc2c(C)nn(-c3ccc(N4CCOCC4)nn3)c2C)c1	?	5.3%	·	-0.5%	·	9.2%
CCn1c(SCC(=O)Nc2cccc(Cl)c2)nnc1-c1nonc1NC(C)=O	6.6%	-21.7%	·	-14.4%	·	7.8%
Cc1nnc(SCC(=O)Nc2cc(S(=O)(=O)N3CCOCC3)ccc2C)s1	·	·	·	·	-6.2%	3.5%
N#Cc1ccc(C2CC(OCCF)=CC(=O)O2)cc1 (stereo not drawn)	·	·	·	·	-7.2%	·
CCCNC(=O)CSc1nnc(-c2ccco2)n1C	-3.8%	2.4%	9.8%	-0.8%	2.67µM*	-14.6%
N#Cc1c(-c2ccccc2Cl)cc(-c2ccccc2)[nH]c1=S	-9.3%	-2.9%	-25.7%	-2.7%	·	·
SMILES	Tau fibril ThT	Tau fluor cs	Sfp PPTase inh	Tau fibril FP	PLK1 PBD block	VDR inhibitor
COc1ccc(S(=O)(=O)NCCSCc2ccco2)cc1	?	-8.0%	-24.5%	-6.0%	-14.8%	-4.9%
CC[C@H](C)[C@H](NC(=O)[C@H](CCCN=C(N)N)NC(=O)[C@H](CCCN=C(N)N)NC(=O)[C@H](CC(C)C)NC(=O)[C@H](Cc1ccccc1)NC(=O)CNC(=O)CN)C(=O)N[C@@H](CCCN=C(N)N)C(=O)N1CCC[C@H]1C(=O)N[C@@H](CCCCN)C(=O)N[C@@H](CC(C)C)C(=O)N[C@@H](CCCCN)C(=O)O	5.8%	-1.9%	17.3%	-2.3%	·	2.4%
COC(=O)c1c(NC2=NS(=O)(=O)c3ccccc32)sc2c1CCC(C(C)(C)C)C2 (stereo not drawn)	·	·	·	·	-12.1%	7.0%
Cc1ccc(-c2noc(CNC(=O)c3ccc(Br)o3)n2)cc1	-16.1%	?	·	-18.7%	·	25.9%
CC(=O)[C@]1(O)Cc2c(O)c3c(c(O)c2[C@@H](O[C@H]2C[C@H](N)[C@H](O)[C@H](C)O2)C1)C(=O)c1ccccc1C3=O	3.55µM*	?	-21.2%	?	5.32µM*	?
Cc1cccc(-c2nc(SCC(=O)NCc3ccco3)c3c(=O)n(C)c(=O)n(C)c3n2)c1	-5.4%	-1.9%	·	-9.1%	·	17.2%
CC(=O)N1N=C(c2c(-c3ccccc3)c3cc(Br)ccc3[nH]c2=O)CC1c1ccco1 (stereo not drawn)	?	-22.8%	39.8µM*	-6.8%	-18.3%	79.4µM*
COc1ccc(OC)c(S(=O)(=O)N(C(C)=O)c2ccc3oc(=O)sc3c2)c1	?	-17.6%	44.7µM*	-12.3%	2.4%	-14.6%
O=C(Cc1ccc2cccnc2c1)c1ccc(O)cc1O	-7.6%	-2.7%	-11.9%	-4.2%	-0.6%	12.4%
Cc1ccc(NC(=O)CSc2nnc(CSc3nc(C)cc(C)n3)n2Cc2ccco2)c(C)c1	-1.8%	1.0%	?	2.4%	-8.2%	14.7%
COc1ccccc1C1NC(c2ccc3c(c2)OCO3)=CC(c2cc(Cl)ccc2O)N1 (stereo not drawn)	·	·	·	·	·	-28.2%
CCc1c(C)sc(NC(=O)c2cc(C(C)C)on2)c1C#N	-16.7%	-20.3%	-18.7%	-2.4%	?	-6.1%
O=C(Nc1ccc(OC(F)F)c(Cl)c1)C(c1ccccc1)c1ccccc1	6.2%	?	29.8%	28.2µM*	-11.0%	-24.0%
CN(/N=C/c1ccc(O)cc1O)c1nc(-c2ccccc2)cc(-c2ccccc2)n1	?	14.1µM*[quencher]	31.8%	?	-2.2%	-15.7%
CCOC(=O)Cn1c(=O)n(Cc2ccco2)c(=O)c2ccc(C(=O)NC3CCCC3)cc21	-13.0%	-14.8%	-18.8%	-7.9%	-6.0%	-14.2%
CN(c1ccccc1)S(=O)(=O)c1cccc(NC(=O)c2cc(=O)c3ccccc3o2)c1	-18.5%	12.6µM*[quencher]	10.9%	-27.4%	-11.0%	22.2%
CC(C)c1ccccc1NC(=O)COC(=O)c1cccnc1	·	·	12.8%	·	-4.1%	-5.8%
CC(=O)c1c(C)oc(C)c1CSCc1ccc(C(=O)O)o1	?	-11.2%	44.7µM*	?	?	-6.2%
O=C(O)c1ccccc1C(=O)Nc1ccc(Br)c2cccnc12	16.1%	13.7%	39.8µM*	4.1%	-6.1%	8.9%
Oc1ccc(C2=CSC3=NCCN23)cc1O	·	·	89.1µM*	·	-9.8%	-7.0%
Cc1ccc(-n2c(N)c(C(=O)NCc3cccnc3)sc2=S)cc1	-5.5%	-2.1%	35.5µM*	-9.6%	28.2µM*	-19.0%
